Test results as given in the supplement of paper PMC6555819.

How the values were obtained:
Assay in all cases: PBM binding z-score (relative to random genomic background probes); higher = stronger binding; sequences stand for … in GC…GCGATTGACAGCGTAGAATGAAGG
[1] = tested on: FXR:RXRa (NR concentration 270 nM, RXRa partner concentration 90 nM)
Method in brief: (§1)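 Each nuclear receptor dimer, without ligand, was incubated for 1 h on custom Agilent 4×180K protein-binding microarrays. Binding was detected with antibodies against each partner (one per run), and scanned fluorescence was regression-normalized. The binding z-scores are referenced to random human genomic background probes.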

[2] = tested on: LXRa:RXRa (NR concentration 270 nM, RXRa partner concentration 90 nM)
Method in brief: as §1

[3] = tested on: LXRa homodimer (NR concentration 270 nM)
Method in brief: as §1

[4] = tested on: LXRb:RXRa (NR concentration 270 nM, RXRa partner concentration 90 nM)
Method in brief: as §1

[5] = tested on: LXRb homodimer (NR concentration 270 nM)
Method in brief: as §1

[6] = tested on: PPARa:RXRa (NR concentration 270 nM, RXRa partner concentration 90 nM)
Method in brief: as §1

[7] = tested on: PPARg:RXRa (NR concentration 180 nM, RXRa partner concentration 90 nM)
Method in brief: as §1

[8] = tested on: PPARg:RXRa 270nM:90nM, anti-RXR (NR concentration 270 nM, RXRa partner concentration 90 nM)
Method in brief: as §1

[9] = tested on: PPARg:RXRa 30nM:10nM, anti-RXR (NR concentration 30 nM, RXRa partner concentration 10 nM)
Method in brief: as §1

[10] = tested on: PPARg:RXRa 90nM:30nM, anti-RXR (NR concentration 90 nM, RXRa partner concentration 30 nM)
Method in brief: as §1

Sequence	PBM binding z-score [1]	PBM binding z-score [2]	PBM binding z-score [3]	PBM binding z-score [4]	PBM binding z-score [5]	PBM binding z-score [6]	PBM binding z-score [7]	PBM binding z-score [8]	PBM binding z-score [9]	PBM binding z-score [10]
TCTAGTTGGTCACGGAGGTCATACACGACGGGTA	3.53	3.79	3.37	3.52	0.955	3.92	3.08	3.93	3.65	3.86
TCGAGTAGGTTAGGGGCTTTCAGAATGGCGTCGA	-0.147	0.172	-0.23	0.6	-0.232	0.524	0.208	1.76	0.813	1.15
TATAGCAGGCCAGAGGGTCACTCAAGAGGTACGG	1.02	1.2	-0.173	1.21	-0.338	2.59	2.56	3.15	1.56	3.12
TCATAGAGGTAAAAGGTGAAAGTCGGTGTGGTAA	1.97	1.96	-0.0856	2.03	-0.828	4.69	6.33	6.66	5.72	7.33
GCGACTGGGGCATCAGCAGGTTAGCATAACTTAA	-0.723	-0.775	-0.738	0.063	-1.51	0.705	0.575	0.572	-0.512	0.0276
CGTCCAAGTTCAGAGAGGTCAGTGAATGCCGAGT	3.32	3.64	3.27	3.1	0.431	3.19	0.531	1.5	-0.176	0.671
TCTCGGAGGACACGTAAGGTCAGAGCTCGACATC	2.43	3.03	1.46	2.1	-0.238	2.29	0.563	1.42	1.78	1.58
AGAACGAGGGCACGCTGAGTTGGTAGCAGAGTAG	0.682	0.402	-0.489	-0.113	-0.719	1.87	1.62	1.46	-0.03	0.942
GCTGCTAGGTCAACAGATGGTCAGCTAAAGCTCG	3.13	2.22	-0.297	1.37	-0.198	2.99	2.43	2.5	0.277	1.86
CGAACTAGGTCATCTAGGACAGTGAATACATTGA	4.09	2.49	0.484	2.12	-0.144	4.72	7.33	6.44	3.66	5.7
AATACATGGTCACTAGGCCAGAGTAGGTACGAAT	-0.31	-0.00437	-0.0579	-0.301	-0.193	0.587	1.65	1.15	0.153	0.688
CCTACTGGGCCAAAGGTCATTTATTCCAATGCTC	4.91	5.02	5.54	5.19	1.7	6.68	12.4	10.4	11	11.5
CCAGACAGGTGAGAAGGTAAGTCAGCCTCGATTA	0.146	0.152	-0.318	0.215	-0.265	0.66	0.255	0.254	-0.405	-0.0734
TCATATAGGTAAAGGTGAAAGGCGAACGATATGA	0.813	1.12	-0.0796	1.17	0.0383	3.4	4.29	4.99	4.35	4.93
CGTCCAAGGTCATAGGAGGTCAGCGAAGACAGAT	7.87	7.84	5.46	6.23	1.15	6.44	6.36	5.99	2.57	4.9
CCAGACGGGTGAAAGGTAACTCAGTCTGGTACGC	0.176	0.178	-0.5	0.239	-0.986	2.87	4.88	5.6	3.4	5.98
AGAATGAGGTTACCTAAGATCAGGGAAACGCTTG	1.57	6.42	-0.328	3.4	-0.272	3.36	2.39	2.16	0.68	1.55
CCTAGTTGGTCAGGAGGTCACACGCCGGATATGA	3.62	3.32	1.92	3.15	0.554	4.05	3.59	3.92	1.69	2.84
AGAACGAGGGCAATGAGTAGATAGCACGGGTGGC	0.288	0.27	-0.537	-0.239	-0.59	1.49	1.6	1.05	0.241	0.733
TCATATAGGTAATGCAGGTGAAAGTCGGCATCTA	0.698	0.973	0.228	0.199	-0.224	2.23	1.65	2.58	3.86	2.86
GTACTAAGGTGAATAGGTCGTTGATGAGTAGGCG	1.68	1.21	0.221	0.926	0.00742	2.75	1.77	2.5	0.778	1.53
TAGCTTAGGTCATTGGGCCAGTATAGTACGCATC	4.59	4.02	1.12	2.62	0.994	4.09	2.96	3.44	1	2.18
TCTGCTAGGTAAACGATGGTCAGCTAATCTGCTA	-0.588	-0.334	-0.988	-0.606	-1.07	-0.0928	-0.293	0.636	1.68	1.22
TCTTGGAGGACACGAAGGTCAGAGCTTTCCAGAG	1.51	1.47	0.0796	1.27	-0.69	2.1	0.905	2.2	2.51	2.31

Sequence	PBM binding z-score [1]	PBM binding z-score [2]	PBM binding z-score [3]	PBM binding z-score [4]	PBM binding z-score [5]	PBM binding z-score [6]	PBM binding z-score [7]	PBM binding z-score [8]	PBM binding z-score [9]	PBM binding z-score [10]
ATATGTAGGTTATAGGGTCATTCAGTTTGCGCAT	4.47	4.26	2.22	3.98	1.38	5.36	7.99	7.04	5.54	7.25
TAGCCTAGGTCATTCAGGAGCCAGTATAGAAAGC	4.36	3.63	0.522	2.42	0.687	3.57	1.84	2.24	0.638	1.63
TCTATTAGTTGATTAGGCCAACCGAAACAGCGGA	0.75	0.591	0.444	0.663	0.882	0.722	0.22	2.07	3.98	3.02
TTACCAAGGTGAAAGGTTGTTGATGCACGCCTTG	1.23	1.15	-0.416	1	-0.595	3.78	5.72	6.02	4.55	6.25
AATACAGGGTCACTAGGCCAGAATAGGTACGAAT	6.2	5.06	1.04	4.11	1.02	5.95	7.89	6.5	2.7	5.33
ATCTCTAGGTAACAAGTTCAGTGAGAGAGAGGAC	0.938	0.818	0.556	0.613	1.01	1.54	1.41	2.15	0.897	1.64
CGTCCACGGTCATAGGAGGTCAGTGAAGACAGAT	2.58	4.52	2.1	2.15	-0.643	2.16	0.881	0.977	-0.0793	0.32
CATCCAAGGTCAGAGAGGTCAGTGAATGCCGAGT	6.31	5.84	4.54	4.58	1.57	5.23	4.13	4.43	1.5	2.83
AGAATGAGGTTATTAATATCAGGGAATTGCGGTC	1.19	1.32	0.394	1.3	-0.0827	2.47	1.54	1.67	0.598	1.35
TGTCAAAGTTTAAAGGTAACGTAAGTATCCACAC	1.49	1.72	0.175	1.29	-0.187	2.79	4.23	4.3	1.98	3.41
CCTGCTAGGTCCATGGTCAGCTAAAGCAGCTCGC	-0.648	-0.658	-0.744	-0.958	-0.563	-0.447	-0.772	-0.287	-1.2	-0.648
TTACCAAGGTGAGCTGAGGTCGTTGAACCAACTC	1.78	1.48	-0.292	0.787	-0.885	1.88	0.111	0.783	-0.445	0.391
CCTAGCAGGCCAGGGTCACTGAAGCATTTCGCTT	2.08	1.76	-0.679	2.1	-1.29	3.35	0.613	1.95	-0.0383	1.16
CCTAGTTGGTCAAGGTCACCCACGCTATAGGTAC	4.05	3.51	2.14	3.51	0.583	4.14	2.93	3.43	1.1	2.35
CGAACTAGGTGATCCAGGACAGTGAATACATTGA	-0.144	-0.403	-0.0294	-0.189	-0.452	1.76	2.3	1.72	0.625	1.09
CGAACAAGGGCATGAGTTGATAGCAAATGCCGAT	-0.0162	0.00346	-0.221	-0.134	-0.495	0.425	0.963	0.765	0.259	0.196
TAGCCAAGGTCATGGGCCAGTATACCACGCGAAC	7.33	5.41	0.809	4.45	0.229	6.11	5.96	6	2.19	4.55
ACTAGCAGGCCAAGTTTCGGTCACTCAAACAAAG	-0.253	-0.249	0.38	-0.133	-0.471	-0.0764	-0.26	-0.531	-0.703	-0.73
GCATATAGGTAATACAAGGTGAAAGTTCGATTGT	1.05	2.54	0.814	1.37	-0.201	2.67	3.47	4.13	2.29	3.58
GCATATAGGTAATACAAGGGGAAAGTCCGATTGT	0.256	0.159	0.0811	-0.078	-0.118	0.754	0.908	0.64	0.337	0.269
ATCGAAAGATCGACGAGGTGAGTATACACCGTTT	-0.0851	-0.16	-0.368	-0.346	-0.329	0.0246	0.902	-0.253	0.289	0.00942
CTCGAAAGGTCGGTTGAGGTGATTATACGGATAA	2.6	1.84	-0.0507	1.68	-0.13	2.79	0.571	1.14	0.341	0.688
CGAACTAGGTCATTGACAGGAGAGTGAATAGTAA	4.67	2.65	0.0352	1.64	-0.158	4.89	7.41	6.44	3.96	5.77
CCTAGCAGGCCAGGGTCTCTCAAGCATTTCGCTT	-0.78	-0.742	-0.767	-0.956	-1.15	-0.63	-0.954	-0.991	-1.16	-1.4
